Source: PubChem BioAssay (several laboratories)
TPT1 inh: C. albicans TPT1 enzyme inhibition | recombinant caTPT1, FP RNA substrate dephosphorylation | actives 0.81% (n = 300,000) | AID 1962 | inhibition, % at 5 µM;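 active = inhibition above the mean of all tested compounds plus 3 SD, set per screening campaign, cut at about 24% in these data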
PHOSPHO1 block: PHOSPHO1 (human) inhibition; inhibition, % at 13.3 µM; recombinant PHOSPHO1, absorbance phosphatase assay; actives 1.1% (n = 290,000); Q8TCT1; in the data active = inhibition above about 60%
Platelet DG rel: modulates dense granule release in human platelets; human platelet-rich plasma, SFLLRN dense granule ATP release, luminescence; actives 0.22% (n = 300,000); inhibition, %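 (compounds screened at 7.5 µM in platelet-rich plasma)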; AID 1663;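 active = mean replicate score, as percent of positive control, at or above 50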
SKKanGAS inh: blocks kanamycin growth of S. pyogenes SKKanGAS strain. BacTiter-Glo, 6 h. inhibition, % at 7.5 µM. actives 1.3% (n = 300,000). AID 1662;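 active = mean replicate score, as percent of positive control median, at least 50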;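 also: strain carries kanamycin resistance gene driven by streptokinase promoter and grows in 40 µg/ml kanamycin; loss of luminescence reflects streptokinase promoter inhibition or plain growth inhibition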
WT yeast gro inh: growth inhibition of WT yeast, mitochondrial fusion screen; actives 2.1% (n = 190,000); inhibition, % at 10 µM; mitochondrial fusion phenotypic screen, WT strain; AID 1362; in the data active = inhibition above about 58%; tested in S. cerevisiae
Rtt109 Vps75: blocks Candida albicans Rtt109/Vps75 acetyltransferase activity; purified Rtt109/Vps75, ThioGlo CoA-SH fluorescence, 4 h; inhibition, % at 34.9 µM; actives 0.16% (n = 330,000);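 active = inhibition of at least 50% in every replicate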
Target sequence (Q5AAJ8 whole entry, looked up): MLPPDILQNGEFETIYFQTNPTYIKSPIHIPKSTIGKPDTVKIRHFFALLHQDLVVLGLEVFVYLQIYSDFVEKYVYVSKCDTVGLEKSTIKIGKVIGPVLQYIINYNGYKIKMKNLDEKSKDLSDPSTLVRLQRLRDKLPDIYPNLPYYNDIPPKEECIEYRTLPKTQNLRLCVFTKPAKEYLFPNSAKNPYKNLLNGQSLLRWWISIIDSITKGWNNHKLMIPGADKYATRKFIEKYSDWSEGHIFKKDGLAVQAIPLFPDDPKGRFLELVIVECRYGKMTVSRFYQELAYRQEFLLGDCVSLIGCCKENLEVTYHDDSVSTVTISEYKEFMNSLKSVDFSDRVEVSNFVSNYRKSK
caTPT1 confirm: TPT1 (C. albicans) inhibition, confirmation; shares compounds with TPT1 inh; recombinant caTPT1, fluorescence polarization, RNase T1 coupled; inhibition, % at 5 µM; actives 74% (n = 2,400); AID 2149;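 active = inhibition above the primary screen limit, the mean inhibition of all tested compounds plus 3 SD, cut at about 25% in these data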
RNase T1 counter: counter-screen for TPT1 inhibitors: inhibitors of Aspergillus oryzae RNase T1; shares compounds with TPT1 inh; RNase T1 cleavage, fluorescence polarization, 1536-well; inhibition, % at 5 µM; actives 83% (n = 2,400); AID 2153;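 active = inhibition above the solvent-only control well mean plus 3 SD, limit set per screening run, cut at about 23% in these data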;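 also: inhibitors block cleavage so intact labeled substrate keeps polarization high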
Target sequence (P00651 whole entry, looked up): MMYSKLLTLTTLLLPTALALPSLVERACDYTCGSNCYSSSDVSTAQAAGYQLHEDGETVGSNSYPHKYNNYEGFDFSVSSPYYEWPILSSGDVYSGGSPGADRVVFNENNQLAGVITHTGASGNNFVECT
Numbers stand for hits; – = inactive; ? = inconclusive; · = no result shown. Sampled rows, rich in hits. Any-hit rate of the full collection: about 3.9%.

SMILES	TPT1 inh	PHOSPHO1 block	Platelet DG rel	SKKanGAS inh	WT yeast gro inh	Rtt109 Vps75	caTPT1 confirm	RNase T1 counter
CCN(CC)c1ccc(/C=C2\C(=N)N3N=C(CC(=O)N4CCOCC4)SC3=NC2=O)cc1	137	–	–	–	·	–	174	164
O=C(NN1C(=O)/C(=C/c2ccc(O)c([N+](=O)[O-])c2)SC1=S)c1ccccc1Cl	75.2	–	–	–	–	–	55.0	66.2
CSC1=NSC2=NC(=O)/C(=C/c3coc4ccccc4c3=O)C(=N)N12	52	–	·	·	–	–	60	62
CC(=O)Nc1ccc(S(=O)(=O)NCCC(=O)OCc2csc(CC(=O)Nc3ccccc3C)n2)cc1	–	·	–	–	·	–	·	·
CCCn1c(=O)c(C(=O)NCCc2ccccc2)c(O)c2ccccc21	–	–	–	–	·	–	·	·
CN1CCc2c(sc(/N=C/c3cccs3)c2C(N)=O)C1	39	–	–	–	–	–	43	56
Cc1ccc(C)c(NC(=S)NC(NC(=O)OCc2ccccc2)C(Cl)(Cl)Cl)c1 (centres undefined)	–	–	–	–	–	–	·	·
N#C/C(=C/c1ccc(N2CCCCCC2)o1)c1ccc(F)cc1	158	·	–	65	–	–	182	168
COCCNC(=O)C(=O)Nc1cc2c3c(c1)CCC(=O)N3CCC2	–	–	–	–	·	–	·	·
CC1CCCN(C(=O)C(=O)c2cn(CC(=O)N3CCCCCC3)c3ccccc23)C1 (centres undefined)	–	–	–	–	·	–	·	·
O=C(Cn1ncc2c3ccccc3n(Cc3cccc(Cl)c3)c2c1=O)NCC1CCCO1 (centres undefined)	29	–	–	–	·	–	98	94
COc1ccc(NC(=O)CN(C)S(=O)(=O)c2ccc(C)cc2)c([N+](=O)[O-])c1	41	–	–	–	–	–	49	62
N#Cc1c(C(F)(F)F)cc(-c2ccco2)nc1SCc1ccccn1	27	–	–	–	–	–	–	23
O=C(O)c1cccc(-c2ccc(/C=c3/sc4nc5ccccc5n4c3=O)o2)c1	97.0	85.0	–	–	·	–	117.5	121.3
CCn1nc(C(=O)NCCc2ccc3c(c2)OCCO3)c2ccccc2c1=O	·	·	·	·	·	–	·	·
CC(C)C(C(=O)O)N1C(=O)/C(=C/C=C/c2ccco2)SC1=S (centres undefined)	83	–	–	–	–	–	88	64
COc1ccc(OC)c(C2=C/C(=C/c3ccccn3)C(=O)O2)c1	80	–	–	–	–	·	84	90
O=C(NN1C(=O)/C(=C/C=C/c2ccccc2)SC1=S)c1ccncc1	131	–	–	–	–	–	35	47
Cn1nnnc1SCc1nc2scc(-c3ccc(Cl)cc3)c2c(=O)[nH]1	29	–	–	–	·	–	50	59
O=C(NN1C(=O)/C(=C/C=C/c2ccco2)SC1=S)c1ccncc1	86	–	–	–	·	·	58	36
O=C(NCc1ccccc1Cl)c1cc(=O)[nH]c2ccccc12	–	–	–	–	·	–	·	·
Cc1c(Cl)ccc2sc(NC(=O)C3CC3)nc12	–	–	?	–	·	–	·	·
Cc1nnc(SCC(=O)NNC(=O)COc2ccc(Cl)cc2)n1C	–	–	–	–	·	–	·	·
COc1ccc(C(=O)NCCc2ccccc2)cc1OC	–	–	–	–	·	–	·	·
Cc1cccc(-c2nn(-c3ccccc3)cc2C(=O)N2CCN(C3CCS(=O)(=O)C3)CC2)c1 (centres undefined)	·	·	·	·	·	–	·	·
SMILES	TPT1 inh	PHOSPHO1 block	Platelet DG rel	SKKanGAS inh	WT yeast gro inh	Rtt109 Vps75	caTPT1 confirm	RNase T1 counter
CN1c2ccccc2C(C)(C)[C@]12C=Cc1cc(O)ccc1O2	–	–	–	–	–	–	·	·
CC(=O)c1c(C)[nH]c(C(=O)CSc2nnc(-c3ccccc3)o2)c1C	–	–	–	–	–	–	·	·
CC(Sc1nnc(C2CC2)n1C1CC1)C(=O)N(C)Cc1cccc(F)c1 (centres undefined)	·	·	·	·	·	–	·	·
CC1(c2ccccc2)NC(=O)N(CC(=O)N2CCN(S(=O)(=O)c3c(F)cccc3F)CC2)C1=O (centres undefined)	·	·	·	·	·	–	·	·
CCN(CC)S(=O)(=O)c1cccc(NC(=O)COC(=O)CCc2nc3ccccc3s2)c1	128	–	–	–	–	–	–	–
CC1CCCCC12NC(=O)N(CC(=O)c1ccc3c(c1)OCO3)C2=O (centres undefined)	–	·	–	–	·	–	·	·
Cc1ccc(-c2cc(C(=O)O)c3sc(N4CCCCC4)nc3n2)cc1	27	–	–	–	–	–	–	–
CC1N(C)c2cccc3cccc(c23)N1C	32	–	–	–	–	–	–	–
CSCCC(NC(=O)c1ccco1)C(=O)N(C)CC(=O)Nc1ccccc1Br (centres undefined)	·	·	·	·	·	–	·	·
COc1cc(CCC(=O)OCC(=O)Nc2sccc2C(N)=O)cc(OC)c1OC	·	·	·	·	·	–	·	·
NS(=O)(=O)c1cc2c(cc1Cl)NC(Cc1ccccc1)NS2(=O)=O (centres undefined)	43.4	–	–	–	·	–	–	–
COC(CNC(=O)C1CCCN1C(=O)OCc1ccccc1)OC (centres undefined)	43	–	–	–	–	–	–	–
CC(=O)c1sc(N/N=C\c2cccc(Br)c2)nc1C	67	–	–	–	–	–	78	81
O=C(CSc1ccc(F)cc1)NC12CC3CC(CC(C3)C1)C2	–	–	–	–	–	–	·	·
COc1ccc(CCNC(=O)C(C)n2nc(C)c3c(C)n(-c4ccc(C)cc4)nc3c2=O)c(OC)c1 (centres undefined)	–	–	–	–	·	–	·	·
Cc1nc(NCc2ccco2)c2c3c(sc2n1)CCC3	–	–	–	–	–	–	·	·
CCc1cccc(NC(=O)CN(c2ccc(C)cc2)S(=O)(=O)c2c(C)noc2C)c1	–	–	–	–	·	–	·	·
C=CCN1C=CC(=C/C=C(/C#N)C(=O)OCC)C=C1	176	–	–	–	–	–	187	173
Cc1cc(C)nc(NN2C(=O)/C(=C/c3ccc(O)cc3)SC2=S)n1	58	–	–	–	–	–	68	71
O=C1Nc2ccccc2O/C1=C\c1ccccc1Br	–	–	–	–	·	–	·	·
COC(=O)CN1C(=O)S/C(=C/c2ccc(N3CCCCC3)o2)C1=O	181.2	–	–	–	–	–	191.3	170.1
CS(=O)(=O)c1ccc2c(c1)sc1nc(=O)c(/C=C3/C=CC(=O)C(O)=C3)c(N)n12	45	–	–	–	·	–	98	104
N#C/C(=C/c1ccc(N2CCCCCC2)o1)c1cccc(F)c1	160	–	–	–	–	–	177	163
